Three compounds from PubChem BioAssay (EPA / NIEHS) can be followed below.

Holding throughout (conditions): mRNA level, 48 h; actives raise or lower the signal
Read-out in experiment [1]: CFLAR gene, CFLAR (gene 8837)
Briefly: LTEA_HepaRG_CFLAR: Life Technologies and Expression Analysis (LTEA) Assay for CFLAR gene using HepaRG (AID 2283455). In a few lines:
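Differentiated HepaRG cells in serum-free induction medium were exposed 48 h in duplicate to eight half-log concentrations up to 100 uM in 0.5% DMSO; mRNA measured by TaqMan qRT-PCR, normalized to ACTB, GAPDH, POLR2A; bidirectional fitting versus DMSO.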

Read-out in experiment [2]: Forkhead box O1 (FOXO1), FOXO1 (gene 2308)
Briefly: LTEA_HepaRG_FOXO1: Life Technologies and Expression Analysis (LTEA) Assay for Forkhead box O1 (FOXO1) using HepaRG (AID 2283456). In short, it runs like this:
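Differentiated HepaRG cells, in serum-free induction medium with 0.5% DMSO, exposed 48 h in duplicate to 8-point half-log series from 100 uM. FOXO1 mRNA measured by TaqMan qRT-PCR, normalized to ACTB, GAPDH, POLR2A; bidirectional fit versus DMSO.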

Read-out in experiment [3]: growth arrest and DNA damage 45 (GADD45A), GADD45A (gene 1647)
Briefly: LTEA_HepaRG_GADD45A: Life Technologies and Expression Analysis (LTEA) Assay for growth arrest and DNA damage 45 (GADD45A) using HepaRG (AID 2283458). In a few lines:
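Differentiated HepaRG cells exposed 48 h in serum-free induction medium to 8 concentrations, top 100 uM in half-log steps, 0.5% DMSO. GADD45A mRNA quantified by qRT-PCR, normalized to ACTB, GAPDH and POLR2A; bidirectional fit versus DMSO.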

Read-out in experiment [4]: Forkhead box O3 (FOXO3), FOXO3 (gene 2309)
Briefly: LTEA_HepaRG_FOXO3: Life Technologies and Expression Analysis (LTEA) Assay for Forkhead box O3 (FOXO3) using HepaRG (AID 2283459). In short, it runs like this: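 Differentiated human HepaRG cells, 48 h post-plating, exposed in duplicate for 48 h in serum-free induction medium; 8-point half-log series from 100 uM in 0.5% DMSO. FOXO3 mRNA by TaqMan qRT-PCR, normalized to ACTB/GAPDH/POLR2A; bidirectional fit versus DMSO.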

Read-out in experiment [5]: ABC Transporter (ABCB1), ABCB1 (gene 5243)
Nature of the experiment: LTEA_HepaRG_ABCB1: Life Technologies and Expression Analysis (LTEA) Assay for ABC Transporter (ABCB1) using HepaRG (AID 2283460). In a few lines:
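HepaRG cells exposed in duplicate for 48 h in serum-free induction medium to eight half-log concentrations up to 100 uM in 0.5% DMSO. ABCB1 mRNA quantified by qRT-PCR, normalised to ACTB, GAPDH and POLR2A; fitted bidirectionally versus DMSO.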

Read-out in experiment [6]: growth arrest and DNA damage 45 (GADD45B), GADD45B (gene 4616)
Nature of the experiment: LTEA_HepaRG_GADD45B: Life Technologies and Expression Analysis (LTEA) Assay for growth arrest and DNA damage 45 (GADD45B) using HepaRG (AID 2283461). In short, it runs like this:
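Transcript level quantified by Fluidigm TaqMan qRT-PCR with three housekeeping genes for normalization, analyzed for up- or down-regulation against 0.5% DMSO. HepaRG cultures dosed 48 h at eight half-log concentrations up to 100 uM, duplicates.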

Read-out in experiment [7]: ABC Transporter (ABCC3), ABCC3 (gene 8714)
Briefly: LTEA_HepaRG_ABCC3: Life Technologies and Expression Analysis (LTEA) Assay for ABC Transporter (ABCC3) using HepaRG (AID 2283462). In short, it runs like this:
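Transcript level by TaqMan qRT-PCR, normalised to three housekeeping genes, fitted in both directions relative to vehicle. Chemicals tested in duplicate at eight half-log concentrations up to 100 uM for 48 h on HepaRG cells (0.5% DMSO).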

Read-out in experiment [8]: ABC Transporter (ABCB11), ABCB11 (gene 8647)
Nature of the experiment: LTEA_HepaRG_ABCB11: Life Technologies and Expression Analysis (LTEA) Assay for ABC Transporter (ABCB11) using HepaRG (AID 2283463). In short, it runs like this:
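Differentiated human HepaRG cells in serum-free induction medium, dosed in duplicate for 48 h. Eight-point half-log series from 100 uM in 0.5% DMSO; ABCB11 mRNA by qRT-PCR, normalized to ACTB, GAPDH, POLR2A, fitted bidirectionally versus DMSO.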

Read-out in experiment [9]: ABC Transporter (ABCC2), ABCC2 (gene 1244)
Briefly: LTEA_HepaRG_ABCC2: Life Technologies and Expression Analysis (LTEA) Assay for ABC Transporter (ABCC2) using HepaRG (AID 2283464). In a few lines: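 Endpoint is ABCC2 transcript level from qRT-PCR, normalized to three housekeeping genes and fitted bidirectionally relative to DMSO. Human HepaRG cells received test chemical for 48 h at up to 100 uM (8 points, half-log steps, 0.5% DMSO), duplicate wells.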

Read-out in experiment [10]: Broad substrate specificity ATP-binding cassette transporter ABCG2 (Homo sapiens) (UniProt Q9UNQ0)
Nature of the experiment: LTEA_HepaRG_ABCG2: Life Technologies and Expression Analysis (LTEA) Assay for ABC Transporter (ABCG2) using HepaRG (AID 2283465). In short, it runs like this:
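Differentiated HepaRG cells were exposed for 48 h in serum-free induction medium to 8 half-log concentrations, top 100 uM, in 0.5% DMSO. ABCG2 mRNA was measured by qRT-PCR, normalized to ACTB, GAPDH and POLR2A, with bidirectional fitting versus DMSO.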

Read-out in experiment [11]: ATP-citrate lyase (ACLY), ACLY (gene 47)
Nature of the experiment: LTEA_HepaRG_ACLY: Life Technologies and Expression Analysis (LTEA) Assay for ATP-citrate lyase (ACLY) using HepaRG (AID 2283466). In a few lines: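 Differentiated HepaRG cells exposed 48 h in serum-free induction medium to eight half-log concentrations up to 100 uM in 0.5% DMSO, duplicates. Transcript measured by Fluidigm TaqMan qRT-PCR, normalized to ACTB, GAPDH, POLR2A; bidirectional fit versus DMSO.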

Read-out in experiment [12]: Peroxisomal acyl-coenzyme A oxidase 1 (ACOX1) gene, ACOX1 (gene 51)
Nature of the experiment: LTEA_HepaRG_ACOX1: Life Technologies and Expression Analysis (LTEA) Assay for Peroxisomal acyl-coenzyme A oxidase 1 (ACOX1) gene using HepaRG (AID 2283467). In short, it runs like this:
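HepaRG cells, plated 48 h then switched to serum-free induction medium, were exposed in duplicate for 48 h to 8-point half-log concentrations up to 100 uM in 0.5% DMSO. ACOX1 mRNA was measured by qRT-PCR, normalized to ACTB/GAPDH/POLR2A, and fitted bidirectionally versus DMSO.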

Read-out in experiment [13]: Alkaline Phosphatase, Placental (ALPP) gene, ALPP (gene 250)
Briefly: LTEA_HepaRG_ALPP: Life Technologies and Expression Analysis (LTEA) Assay for Alkaline Phosphatase, Placental (ALPP) gene using HepaRG (AID 2283468). In a few lines: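 ALPP transcript level, measured by qRT-PCR and normalized to three housekeeping genes (ACTB, GAPDH, POLR2A), after 48 h dosing of differentiated HepaRG in serum-free induction medium. Top concentration 100 uM with half-log dilutions (8 points, 0.5% DMSO, duplicates); bidirectional fitting relative to DMSO.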

Read-out in experiment [14]: Bcl-2 (BAD) gene, BAD (gene 572)
Nature of the experiment: LTEA_HepaRG_BAD: Life Technologies and Expression Analysis (LTEA) Assay for Bcl-2 (BAD) gene using HepaRG (AID 2283469). In short, it runs like this:
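Differentiated HepaRG cells were exposed in duplicate in 0.5% DMSO for 48 h to eight-point half-log concentrations up to 100 uM. BAD mRNA was measured by Fluidigm TaqMan qRT-PCR, normalized to ACTB, GAPDH and POLR2A, and fitted bidirectionally against DMSO.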

Read-out in experiment [15]: Bcl-2 (BAX) gene, BAX (gene 581)
Briefly: LTEA_HepaRG_BAX: Life Technologies and Expression Analysis (LTEA) Assay for Bcl-2 (BAX) gene using HepaRG (AID 2283470). In a few lines: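 Differentiated HepaRG cells exposed 48 h in serum-free induction medium, eight half-log concentrations from 100 uM, in duplicate, 0.5% DMSO vehicle. BAX mRNA by TaqMan qRT-PCR, normalised to ACTB, GAPDH and POLR2A.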

Read-out in experiment [16]: adenosine kinase (ADK) gene, ADK (gene 132)
Nature of the experiment: LTEA_HepaRG_ADK: Life Technologies and Expression Analysis (LTEA) Assay for adenosine kinase (ADK) gene using HepaRG (AID 2283471). In a few lines: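 ADK expression quantified by qRT-PCR, normalised to three housekeeping genes, after 48 h exposure of HepaRG cells to eight concentrations (top 100 uM, half-log steps, duplicate, 0.5% DMSO). Up- or down-regulation fitted relative to vehicle.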

Read-out in experiment [17]: Alpha-fetoprotein (AFP) gene, AFP (gene 174)
Nature of the experiment: LTEA_HepaRG_AFP: Life Technologies and Expression Analysis (LTEA) Assay for Alpha-fetoprotein (AFP) gene using HepaRG (AID 2283472). In short, it runs like this:
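Differentiated human HepaRG cells exposed 48 h in serum-free induction medium, 8-point half-log series from 100 uM in 0.5% DMSO, duplicate. AFP mRNA by qRT-PCR, normalized to ACTB, GAPDH, POLR2A; bidirectional fit vs DMSO.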

Read-out in experiment [18]: BCL2L11 (gene 10018)
Briefly: LTEA_HepaRG_BCL2L11: Life Technologies and Expression Analysis (LTEA) Assay for Bcl-2 (BCL2L11) gene using HepaRG (AID 2283473). In a few lines: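 BCL2L11 transcript levels are measured by Fluidigm qRT-PCR, normalized to three housekeeping genes. HepaRG cultures were plated 48 h, then treated 48 h with test chemical (top 100 uM, half-log, 0.5% DMSO vehicle); curves were fitted bidirectionally against DMSO.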

Read-out in experiment [19]: Apolipoprotein A-V (APOA5) gene, APOA5 (gene 116519)
Nature of the experiment: LTEA_HepaRG_APOA5: Life Technologies and Expression Analysis (LTEA) Assay for Apolipoprotein A-V (APOA5) gene using HepaRG (AID 2283474). In a few lines: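 APOA5 transcript levels were quantified by qRT-PCR, normalized to three housekeeping genes, after 48 h chemical treatment of HepaRG cells (8 points, 100 uM maximum, half-log steps, 0.5% DMSO). Curves fitted in both directions against vehicle.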

Molecules are shown by their SMILES. Activity calls are given as the source filed them. The calls were made as follows: active = hit-call score of the fitted dose curve at least 0.9, where 1 is the maximum; inactive = score below 0.9.

Sequence of Broad substrate specificity ATP-binding cassette transporter ABCG2 (Homo sapiens) (Q9UNQ0 whole entry, looked up): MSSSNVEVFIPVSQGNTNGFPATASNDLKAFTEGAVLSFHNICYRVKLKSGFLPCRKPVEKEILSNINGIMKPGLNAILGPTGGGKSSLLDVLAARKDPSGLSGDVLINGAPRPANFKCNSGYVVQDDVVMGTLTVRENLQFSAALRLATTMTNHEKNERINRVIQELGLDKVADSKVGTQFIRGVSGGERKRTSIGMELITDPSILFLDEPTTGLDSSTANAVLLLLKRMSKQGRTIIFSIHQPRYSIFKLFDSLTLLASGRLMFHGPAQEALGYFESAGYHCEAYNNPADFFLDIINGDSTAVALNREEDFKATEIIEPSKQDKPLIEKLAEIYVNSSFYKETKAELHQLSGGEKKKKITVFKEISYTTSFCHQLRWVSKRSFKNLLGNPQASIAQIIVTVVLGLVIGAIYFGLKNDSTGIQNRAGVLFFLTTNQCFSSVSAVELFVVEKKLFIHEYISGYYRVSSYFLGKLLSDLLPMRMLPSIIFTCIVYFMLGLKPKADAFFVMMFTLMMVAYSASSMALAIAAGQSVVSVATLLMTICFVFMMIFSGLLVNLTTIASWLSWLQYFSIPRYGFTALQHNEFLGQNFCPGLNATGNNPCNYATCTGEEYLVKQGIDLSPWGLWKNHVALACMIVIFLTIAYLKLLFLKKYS

For `O=C(O)c1ccccc1C(=O)OCc1ccccc1`, the compound was classed as inactive in experiment [1], in experiment [2], in experiment [3], in experiment [4], in experiment [5] and in [6]. Also, the result in experiment [7], in experiment [8], in [9], in [10], in [11] and in experiment [12] was inactive. Further, the call in [13], in experiment [14], in experiment [15], in experiment [16], in experiment [17] and in experiment [18] was inactive. In experiment [19], the compound was called inactive.

Usually AC50 stands for the concentration giving half of the maximal activity seen. Take `Cc1oc2c(NC(=O)c3c(Cl)cccc3Cl)cccc2c1C(C)(C)O`: the compound was called inactive in [1], in experiment [2], in experiment [3], in experiment [4], in experiment [14] and in experiment [18]. The AC50 in experiment [5] is 80.5 µM (active); in experiment [6] it was 75.6 µM (active); in experiment [7], 16.1 µM (active); in experiment [8], 23.8 µM (active); in [9], 33.8 µM (active); in [11], 29.6 µM (active). The AC50 in experiment [12] is 30 µM (active); in experiment [13], 50 µM (active); in experiment [15], 85.9 µM (active); in [17], 15.8 µM (active); in experiment [19] it was 50.7 µM (active).

As to `O=C(O)Cc1cc(I)c(Oc2ccc(O)c(I)c2)c(I)c1`, the compound was called inactive in experiment [1], in experiment [4], in experiment [5], in [7], in [9] and in experiment [11]. The compound was classed as inactive in experiment [14], in experiment [16] and in [18]. Besides, the AC50 is 50 µM (active) in experiment [2]; 94.5 µM (active) in [3]; 50 µM (active) in experiment [6]; 20.2 µM (active) in experiment [8]; 86 µM (active) in [12]; 76.9 µM (active) in experiment [13]. For the same compound, the figures for the half-maximal activity concentration (AC50) in experiment [15], in experiment [17] and in experiment [19] were 87.2 µM (active), 74.7 µM (active) and 84.9 µM (active), respectively.
